This is part of a sample that, as a whole, favours compounds with a hit. Of some 83,000 tested, about 20% had one in any assay.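 Each cell line was grown in a 96-well plate and treated with one concentration of compound for 48 hours. Values below 10 were considered active.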 Values without a mark were called inactive. Calls of active or inactive are those of the source.
Assays:
Test in all cases: NCI-60 one-dose screen, 48 h (100 = growth as untreated, 0 = no growth, -100 = all killed)
NCI-H23 lung = conditions: 10 µM unless noted
NCI-H226 lung = conditions: 10 µM unless noted
NCI-H322M lung = conditions: 10 µM unless noted
HOP-62 NSCLC = conditions: 10 µM unless noted
NCI-H460 lung = conditions: 10 µM unless noted
HOP-92 NSCLC = conditions: 10 µM unless noted
NCI-H522 lung = conditions: 10 µM
786-0 renal = conditions: 10 µM unless noted
COLO 205 colon = conditions: 10 µM unless noted

SMILES	growth (NCI-H23 lung)	growth (NCI-H226 lung)	growth (NCI-H322M lung)	growth (HOP-62 NSCLC)	growth (NCI-H460 lung)	growth (HOP-92 NSCLC)	growth (NCI-H522 lung)	growth (786-0 renal)	growth (COLO 205 colon)
COc1ccc(C2CC(c3ccc(Nc4ccnc5cc(Cl)ccc45)cc3)=NN2C(C)=O)cc1 (stereo not given)	84.3%	79.2%	98.8%	89.4%	85.4%	36.5%	67.3%	81.2%	96%
Cc1ccc(OCC(=O)Nc2ccc(Oc3ccccc3)cc2)c([N+](=O)[O-])n1	47%	68.8%	95%	79.6%	76.3%	73.7%	33.2%	66.3%	94.5%
COc1cc2c(cc1OC)C(=O)/C(=C/c1cccc(OCC(=O)c3ccccc3)c1)C2	90.8%	86.1%	75%	105%	90.4%	40.9%	48.3%	91.2%	119%
CC1c2ccccc2-c2ccccc2N1C (stereo not given)	105%	105%	101%	100%	105%	86.1%	87.5%	104%	107%
COc1ccc2[nH]c(=O)c(CNc3ccc(Nc4nccc(-c5ccc(Cl)cc5)n4)cc3)cc2c1	91.5%	91.7%	87.6%	102%	93.7%	87.1%	83.8%	98%	100%
CCC(C)C1NC(=O)C(CCNCS(=O)(=O)O)NC(=O)C(NC(=O)C(CCNCS(=O)(=O)O)NC(=O)C(NC(=O)C(CCNCS(=O)(=O)O)NC(=O)CCCCC(C)C)C(C)O)CCNC(=O)C(C(C)O)NC(=O)C(CCNCS(=O)(=O)O)NC(=O)C(CCNCS(=O)(=O)O)NC(=O)C(C(C)CC)NC1=O (stereo not given)	66.6%	77%	70.3%	46.8%	48.8%	95.8%	10.5%	93.1%	1.57% (active)
Nc1ccc(Oc2c(F)c(F)c(Oc3ccc(N)cc3)c(F)c2F)cc1	96.5%	104%	-4.94% (active)	101%	112%	80.5%	90.4%	106%	108%
C=CCNC(=O)/C(=C/c1cccc([N+](=O)[O-])c1)NC(=O)c1ccccc1	98.6%	90.5%	107%	92.4%	111%	91.9%	97.5%	84.7%	120%
CCOc1nc(-c2ccco2)n2nc(-c3ccco3)cc2n1	107%	92.4%	116%	118%	102%	92%	99.1%	103%	131%
CSc1nc(N)c2c(n1)N(C)C=NS2(=O)=O	105%	101%	114%	123%	115%	79.1%	105%	108%	101%
O=Nc1c2cccnc2n2nnc3ccc(Cl)cc3c12	66.4%	85.9%	107%	115%	27.7%	-40.5% (active)	-71.5% (active)	59%	-5.58% (active)
CCSc1nc(-c2ccc(F)cc2)c(C#N)c(=O)[nH]1	95.2%	98.7%	101%	110%	108%	131%	96.8%	108%	126%
CSc1nc2nc3c(c(-c4ccc(C)cc4)c2c(=O)[nH]1)CN(C)C/C3=C\c1ccc(C)cc1	88.4%	102%	103%	115%	111%	97.3%	93.2%	111%	121%
O=C1Nc2ccc(Cl)cc2/C1=C/c1cccs1	88.9%	88.7%	90.5%	80.8%	93.4%	93.7%	96.2%	108%	117%
C[C@]12CC[C@H](O)CC1=CC[C@@H]1[C@@H]2CC[C@]2(C)C(c3cccnc3)=CC[C@@H]12	68.3%	58.5%	84.1%	81.1%	66.5%	72.3%	35.7%	36.9%	95.1%

— PubChem BioAssay (NCI)
